From PubChem BioAssay (NCATS)
Inconclusive results are not listed. Active and inactive are the calls of the source. Calls come from the whole dose curve; as a rule, active = well fitted curve in the direction sought with a large enough effect; inconclusive = small, poorly fitted or top-dose-only effect, or another doubt; inactive = no such curve, though single readings can be large; an effect the other way counts as inactive or inconclusive.

Key:
[1] = system: Es-2; assay: Primary qHTS to identify gynecologic anti-cancer compounds using libraries of approved drugs and bioactive compounds (AID 1345084); conditions: Gynecologic cancer cell panel viability, ATPlite luminescence, 48 h; series mostly up to 57.5 µM; note: nearly all actives have a fitted effect of over 55% in size
Method in brief: (§1)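 In this quantitative HTS, cell killing is estimated from loss of ATP-dependent luciferase light. Cells see five compound concentrations over a 48 h exposure.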

[2] = system: HeLa; assay: as above; conditions: Gynecologic cancer cell panel viability, ATPlite luminescence, 48 h; series mostly up to 57.5 µM
Method in brief: as §1

[3] = system: Hek293T; assay: as above; conditions: Gynecologic cancer cell panel viability, ATPlite luminescence, 48 h, control line for the selectivity index; series mostly up to 57.5 µM
Method in brief: as §1

[4] = system: JEG-3; assay: as above; conditions: Gynecologic cancer cell panel viability, ATPlite luminescence, 48 h; series mostly up to 57.5 µM
Method in brief: as §1

[5] = system: OV90; assay: as above; conditions: Gynecologic cancer cell panel viability, ATPlite luminescence, 48 h; series mostly up to 57.5 µM
Method in brief: as §1

[6] = system: PA-1; assay: as above; conditions: Gynecologic cancer cell panel viability, ATPlite luminescence, 48 h; series mostly up to 57.5 µM
Method in brief: as §1

[7] = system: SKOV3; assay: as above; conditions: Gynecologic cancer cell panel viability, ATPlite luminescence, 48 h; series mostly up to 57.5 µM
Method in brief: as §1

[8] = system: Tov-21-G; assay: as above; conditions: Gynecologic cancer cell panel viability, ATPlite luminescence, 48 h; series mostly up to 57.5 µM
Method in brief: as §1

[9] = system: Tov112D; assay: as above; conditions: Gynecologic cancer cell panel viability, ATPlite luminescence, 48 h; series mostly up to 57.5 µM
Method in brief: as §1

[10] = Drug repurposing screens with cells derived from glioblastoma tumor samples (AID 1345199); conditions: GBM patient neurospheres viability, ATP luminescence, 48 h; note: nearly all actives have a fitted effect of over 40% in size
Method in brief: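 Primary testing used CD133+ neurospheres from four GBM patients, seven concentrations, 48 h exposure and ATP-based viability; confirmation added three slower-growing patient lines.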

[11] = at 45.9 µM (top of the series), tumour line B
[12] = at 45.9 µM (top of the series), tumour line D
[13] = at 46 µM (top of the series), tumour line A
[14] = at 46.1 µM (top of the series), tumour line C
% is set by controls: 0 for no effect and ±100 for the full control effect; potency is the fitted concentration of half-maximal effect.

C[C@@H](O)[C@H]1C(=O)N2C(C(=O)O)=C(S[C@@H]3CN[C@H](CNS(N)(=O)=O)C3)[C@H](C)[C@H]12
inactive: Potency [1] | Potency [2] | Potency [3] | Potency [4] | Potency [5] | Potency [6] | Potency [7] | Potency [8] | Potency [9] | activity, negative = cell killing [10, 11] -1.99% | activity, negative = cell killing [10, 12] 1.38% | activity, negative = cell killing [10, 13] -14.9% | activity, negative = cell killing [10, 14] -16.7%

CC(=O)Nc1ccc(CC(=O)O)cc1
inactive: Potency [1] | Potency [2] | Potency [3] | Potency [4] | Potency [5] | Potency [6] | Potency [7] | Potency [8] | Potency [9] | activity, negative = cell killing [10, 11] 0.59% | activity, negative = cell killing [10, 12] -5.02% | activity, negative = cell killing [10, 13] -20.1% | activity, negative = cell killing [10, 14] 3.56%

N=C(N)N1CCc2ccccc2C1
inactive: activity change, negative = cytotoxicity [1] -6.19% [at 6.55 µM] | activity change, negative = cytotoxicity [2] -13.2% [at 6.55 µM] | activity change, negative = cytotoxicity [3] 5.39% [at 6.55 µM] | activity change, negative = cytotoxicity [4] -0.277% [at 6.55 µM] | activity change, negative = cytotoxicity [5] 0.455% [at 6.55 µM] | activity change, negative = cytotoxicity [6] -0.819% [at 6.55 µM] | activity change, negative = cytotoxicity [7] -11.6% [at 6.55 µM] | activity change, negative = cytotoxicity [8] -1.06% [at 6.55 µM] | activity change, negative = cytotoxicity [9] -0.978% [at 6.55 µM] | activity, negative = cell killing [10, 11] -7.25% | activity, negative = cell killing [10, 12] 0.46% | activity, negative = cell killing [10, 13] -7.22% | activity, negative = cell killing [10, 14] -18.5%

Cc1cc(NS(=O)(=O)c2ccc(N)cc2)nc(C)n1
inactive: Potency [1] | Potency [2] | Potency [3] | Potency [4] | Potency [5] | Potency [6] | Potency [7] | Potency [8] | Potency [9] | activity, negative = cell killing [10, 11] -14.8% | activity, negative = cell killing [10, 12] -16.4% | activity, negative = cell killing [10, 13] -27.1% | activity, negative = cell killing [10, 14] -10.5%

COc1ccccc1N1CCN(CCCCNC(=O)c2ccc(-c3ccc(C(C)=O)cc3)cc2)CC1
inactive: Potency [1] | Potency [2] | Potency [3] | Potency [4] | Potency [5] | Potency [6] | Potency [8] | Potency [9]

CCCN(CCc1cccs1)[C@H]1CCc2c(O)cccc2C1
inactive: Potency [1] | Potency [2] | Potency [3] | Potency [4] | Potency [5] | Potency [6] | Potency [8] | Potency [9]

OC[C@H]1O[C@@H]2O[C@H]3[C@H](O)[C@@H](O)[C@@H](O[C@H]4[C@H](O)[C@@H](O)[C@@H](O[C@H]5[C@H](O)[C@@H](O)[C@@H](O[C@H]6[C@H](O)[C@@H](O)[C@@H](O[C@H]7[C@H](O)[C@@H](O)[C@@H](O[C@H]8[C@H](O)[C@@H](O)[C@@H](O[C@H]1[C@H](O)[C@H]2O)O[C@@H]8CO)O[C@@H]7CO)O[C@@H]6CO)O[C@@H]5CO)O[C@@H]4CO)O[C@@H]3CO
inactive: Potency [1] | Potency [2] | Potency [3] | Potency [4] | Potency [5] | Potency [6] | Potency [7] | Potency [8] | Potency [9] | activity, negative = cell killing [10, 11] -11.6% | activity, negative = cell killing [10, 12] 5.3% | activity, negative = cell killing [10, 13] -16.2% | activity, negative = cell killing [10, 14] -14.8%

CC(=O)Nc1ccc(OC(=O)c2ccccc2OC(C)=O)cc1
inactive: Potency [1] | Potency [2] | Potency [3] | Potency [4] | Potency [5] | Potency [6] | Potency [7] | Potency [8] | Potency [9] | activity, negative = cell killing [10, 11] -12.4% | activity, negative = cell killing [10, 12] -13.4% | activity, negative = cell killing [10, 13] -15.3% | activity, negative = cell killing [10, 14] -16.9%

COc1ccc2c(c1)c1c3n2CCN(C)C3=NCC1
inactive: Potency [1] | Potency [2] | Potency [3] | Potency [4] | Potency [5] | Potency [6] | Potency [7] | Potency [8] | Potency [9] | activity, negative = cell killing [10, 11] -1.83% | activity, negative = cell killing [10, 12] -7.29% | activity, negative = cell killing [10, 14] -23.1%
active: Potency ([10]; tumour line A) 12.6 µM

Nc1nc(N)c(-c2ccccc2)s1
inactive: Potency [1] | Potency [2] | Potency [3] | Potency [4] | Potency [5] | Potency [7] | Potency [8] | Potency [9] | activity, negative = cell killing [10, 11] -11% | activity, negative = cell killing [10, 12] 8.98% | activity, negative = cell killing [10, 13] -29.6% | activity, negative = cell killing [10, 14] -25.4%

COc1ccc(C(Cl)=C(c2ccc(OC)cc2)c2ccc(OC)cc2)cc1
active: Potency ([10]; tumour line A) 11.2 µM
inactive: Potency [1] | Potency [2] | Potency [3] | Potency [4] | Potency [5] | Potency [6] | Potency [8] | Potency [9] | activity, negative = cell killing [10, 11] -6.95% | activity, negative = cell killing [10, 14] 2.89%

CC(=O)NCCCCCC(=O)O
inactive: Potency [1] | Potency [2] | Potency [3] | Potency [4] | Potency [5] | Potency [6] | Potency [8] | Potency [9] | activity, negative = cell killing [10, 11] -15.6% | activity, negative = cell killing [10, 12] -10% | activity, negative = cell killing [10, 13] -23.3% | activity, negative = cell killing [10, 14] -20.2%

C#C[C@]1(O)CC[C@H]2[C@@H]3CCC4=CC(=O)CC[C@@H]4[C@H]3CC[C@@]21CC
active: Potency [2] 3.55 µM
inactive: Potency [1] | Potency [3] | Potency [4] | Potency [5] | Potency [7] | Potency [8] | Potency [9] | activity, negative = cell killing [10, 11] -8.91% | activity, negative = cell killing [10, 12] -3.36% | activity, negative = cell killing [10, 14] 6%

O=C(O)Cc1csc(-c2ccc(Cl)cc2)n1
inactive: Potency [1] | Potency [2] | Potency [3] | Potency [4] | Potency [5] | Potency [6] | Potency [8] | Potency [9] | activity, negative = cell killing [10, 11] -6.84% | activity, negative = cell killing [10, 12] 8.21% | activity, negative = cell killing [10, 13] -20.7% | activity, negative = cell killing [10, 14] -23.2%

Cc1cc(C)cc(OCC2CNC(=O)O2)c1 (centres undefined)
inactive: Potency [1] | Potency [2] | Potency [3] | Potency [4] | Potency [5] | Potency [6] | Potency [8] | Potency [9] | activity, negative = cell killing [10, 11] 0.397% | activity, negative = cell killing [10, 12] -17.2% | activity, negative = cell killing [10, 13] -25.9% | activity, negative = cell killing [10, 14] 3.04%

O=C1C(CCS(=O)c2ccccc2)C(=O)N(c2ccccc2)N1c1ccccc1 (centres undefined)
inactive: Potency [1] | Potency [2] | Potency [3] | Potency [4] | Potency [5] | Potency [6] | Potency [8] | Potency [9] | activity, negative = cell killing ([10]; at 20 µM (top of the series), tumour line C) 4.04% | activity, negative = cell killing ([10]; at 21.2 µM (top of the series), tumour line B) 2.69% | activity, negative = cell killing ([10]; at 21.2 µM (top of the series), tumour line D) 2.83% | activity, negative = cell killing ([10]; at 21.3 µM (top of the series), tumour line A) -0.0177%
